Assay results as given in paper PMC7862700, “An all-to-all approach to the identification of sequence-specific readers for epigenetic DNA modifications on cytosine”.

Legend:
Experiment in all cases: DAPPL (digital affinity profiling via proximity ligation, sequencing); 10 mM Tris-HCl pH 7.5, 50 mM NaCl, 1 mM DTT, 4% glycerol, room temperature, 30 min; GST-TFs on glutathione beads, 16-mer random dsDNA library, 0.1% formaldehyde crosslink after washing; high values mean tight binding
[1] = target: T1, FEV (Homo sapiens, UniProt Q99581 1-238); conditions: protein: recombinant; tags: N-terminal GST; dsDNA, one strand shown
T1 sequence: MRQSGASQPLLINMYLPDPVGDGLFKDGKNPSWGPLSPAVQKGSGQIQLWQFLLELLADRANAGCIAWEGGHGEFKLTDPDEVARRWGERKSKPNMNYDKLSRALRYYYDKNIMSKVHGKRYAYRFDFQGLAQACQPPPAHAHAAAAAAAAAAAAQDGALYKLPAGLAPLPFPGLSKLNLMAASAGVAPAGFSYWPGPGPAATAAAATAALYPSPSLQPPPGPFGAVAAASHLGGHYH
How it was run: (§1)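 Each value of binding signal is a hexamer's read frequency for a factor divided by the same hexamer's frequency in the tag-only sample. Barcoded, bead-captured GST fusions of human transcription factors made in yeast were pooled with that sample and incubated with 200 nmole of a random double-stranded 16-mer DNA library in Tris/NaCl/DTT/glycerol buffer at room temperature for 30 min. Washing, 0.1% formaldehyde crosslinking, proximity ligation, PCR and Illumina NextSeq500 sequencing followed.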

[2] = target: ETV5 (Homo sapiens, UniProt P41161 1-510); conditions: protein: recombinant; tags: N-terminal GST; dsDNA, one strand shown
How it was run: as §1

[3] = target: HSF1 (Homo sapiens, UniProt Q00613 1-529); conditions: protein: recombinant; tags: N-terminal GST; chain copies: 3; dsDNA, one strand shown
How it was run: as §1

[4] = target: T2, SPIC (Homo sapiens, UniProt Q8N5J4 1-248); conditions: protein: recombinant; tags: N-terminal GST; dsDNA, one strand shown
T2 sequence: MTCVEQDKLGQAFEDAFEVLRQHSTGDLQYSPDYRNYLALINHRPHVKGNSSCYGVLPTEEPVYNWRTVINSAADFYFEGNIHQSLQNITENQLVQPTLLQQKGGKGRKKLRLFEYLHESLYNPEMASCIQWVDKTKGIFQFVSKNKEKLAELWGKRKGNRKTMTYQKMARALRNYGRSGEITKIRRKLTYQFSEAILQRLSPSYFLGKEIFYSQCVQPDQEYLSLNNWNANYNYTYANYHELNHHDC
How it was run: as §1

[5] = target: ELF4 (Homo sapiens, UniProt Q99607 1-663); conditions: protein: recombinant; tags: N-terminal GST; dsDNA, one strand shown
How it was run: as §1

[6] = target: T3, ELK4 (Homo sapiens, UniProt P28324-2 1-405); conditions: protein: recombinant; tags: N-terminal GST; dsDNA, one strand shown
T3 sequence: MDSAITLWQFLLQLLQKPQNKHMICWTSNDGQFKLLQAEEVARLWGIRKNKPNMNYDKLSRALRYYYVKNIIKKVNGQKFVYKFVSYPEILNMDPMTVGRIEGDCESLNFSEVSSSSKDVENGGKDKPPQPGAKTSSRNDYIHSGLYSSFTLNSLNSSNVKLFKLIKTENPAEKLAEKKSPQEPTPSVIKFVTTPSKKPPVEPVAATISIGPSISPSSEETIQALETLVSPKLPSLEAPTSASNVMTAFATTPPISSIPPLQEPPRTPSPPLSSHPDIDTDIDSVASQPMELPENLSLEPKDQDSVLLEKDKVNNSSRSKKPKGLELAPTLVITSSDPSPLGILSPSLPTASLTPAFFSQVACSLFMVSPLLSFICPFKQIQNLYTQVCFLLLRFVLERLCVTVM
How it was run: as §1

[7] = target: T4, ETV2 (Homo sapiens, UniProt O00321 1-342); conditions: protein: recombinant; tags: N-terminal GST; dsDNA, one strand shown
T4 sequence: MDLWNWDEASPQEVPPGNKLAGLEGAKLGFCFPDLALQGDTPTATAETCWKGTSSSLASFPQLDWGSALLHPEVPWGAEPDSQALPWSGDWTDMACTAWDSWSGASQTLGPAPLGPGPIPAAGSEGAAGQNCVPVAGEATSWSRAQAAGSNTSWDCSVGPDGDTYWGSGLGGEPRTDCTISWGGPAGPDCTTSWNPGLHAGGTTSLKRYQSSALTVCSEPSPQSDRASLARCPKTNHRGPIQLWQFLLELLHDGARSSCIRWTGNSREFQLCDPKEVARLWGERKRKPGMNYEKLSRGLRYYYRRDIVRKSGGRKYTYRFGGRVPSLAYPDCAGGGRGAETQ
How it was run: as §1

[8] = target: T5, ELF3 (Homo sapiens, UniProt P78545 1-371); conditions: protein: recombinant; tags: N-terminal GST; dsDNA, one strand shown
T5 sequence: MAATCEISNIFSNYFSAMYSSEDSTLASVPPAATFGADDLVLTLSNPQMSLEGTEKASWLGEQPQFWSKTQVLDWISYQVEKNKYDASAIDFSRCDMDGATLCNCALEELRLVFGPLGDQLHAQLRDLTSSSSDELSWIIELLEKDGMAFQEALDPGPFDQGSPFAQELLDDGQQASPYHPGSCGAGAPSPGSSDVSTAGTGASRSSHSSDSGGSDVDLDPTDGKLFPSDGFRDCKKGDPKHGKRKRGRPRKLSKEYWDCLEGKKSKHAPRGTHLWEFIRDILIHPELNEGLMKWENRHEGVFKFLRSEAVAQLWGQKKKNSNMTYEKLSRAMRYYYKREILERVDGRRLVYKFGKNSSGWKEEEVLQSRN
How it was run: as §1

[9] = target: CRX (Homo sapiens, UniProt O43186 1-299); conditions: protein: recombinant; tags: N-terminal GST; dsDNA, one strand shown
How it was run: as §1

[10] = target: ETV1 (Homo sapiens, UniProt P50549 1-477); conditions: protein: recombinant; tags: N-terminal GST; dsDNA, one strand shown
How it was run: as §1

ELF4, sequence (Q99607 whole entry): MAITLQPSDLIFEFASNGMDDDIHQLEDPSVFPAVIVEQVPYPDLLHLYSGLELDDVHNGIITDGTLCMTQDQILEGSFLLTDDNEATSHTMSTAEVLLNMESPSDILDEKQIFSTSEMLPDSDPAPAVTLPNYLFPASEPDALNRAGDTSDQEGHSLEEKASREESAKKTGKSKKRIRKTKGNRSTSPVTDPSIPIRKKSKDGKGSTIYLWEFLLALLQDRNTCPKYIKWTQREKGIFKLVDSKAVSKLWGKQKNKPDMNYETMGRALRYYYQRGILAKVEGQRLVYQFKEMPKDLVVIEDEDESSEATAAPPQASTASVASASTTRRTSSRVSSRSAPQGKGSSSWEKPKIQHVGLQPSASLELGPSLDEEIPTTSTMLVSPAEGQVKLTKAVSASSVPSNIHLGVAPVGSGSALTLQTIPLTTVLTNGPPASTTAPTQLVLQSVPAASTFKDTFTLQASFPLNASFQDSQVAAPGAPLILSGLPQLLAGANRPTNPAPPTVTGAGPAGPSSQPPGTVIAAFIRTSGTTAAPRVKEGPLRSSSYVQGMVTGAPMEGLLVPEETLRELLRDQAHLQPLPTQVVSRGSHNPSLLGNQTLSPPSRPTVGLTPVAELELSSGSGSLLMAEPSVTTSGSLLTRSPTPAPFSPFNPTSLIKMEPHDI
CRX, sequence (O43186 whole entry): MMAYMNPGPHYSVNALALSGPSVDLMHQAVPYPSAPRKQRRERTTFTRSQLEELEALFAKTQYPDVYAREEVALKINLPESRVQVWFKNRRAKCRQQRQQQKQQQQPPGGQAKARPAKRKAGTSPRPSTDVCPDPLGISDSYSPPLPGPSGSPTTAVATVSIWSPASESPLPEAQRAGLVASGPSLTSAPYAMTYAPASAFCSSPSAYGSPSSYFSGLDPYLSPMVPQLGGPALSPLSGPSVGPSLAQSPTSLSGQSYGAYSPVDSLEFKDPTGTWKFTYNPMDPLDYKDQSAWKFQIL
HSF1, sequence (Q00613 whole entry): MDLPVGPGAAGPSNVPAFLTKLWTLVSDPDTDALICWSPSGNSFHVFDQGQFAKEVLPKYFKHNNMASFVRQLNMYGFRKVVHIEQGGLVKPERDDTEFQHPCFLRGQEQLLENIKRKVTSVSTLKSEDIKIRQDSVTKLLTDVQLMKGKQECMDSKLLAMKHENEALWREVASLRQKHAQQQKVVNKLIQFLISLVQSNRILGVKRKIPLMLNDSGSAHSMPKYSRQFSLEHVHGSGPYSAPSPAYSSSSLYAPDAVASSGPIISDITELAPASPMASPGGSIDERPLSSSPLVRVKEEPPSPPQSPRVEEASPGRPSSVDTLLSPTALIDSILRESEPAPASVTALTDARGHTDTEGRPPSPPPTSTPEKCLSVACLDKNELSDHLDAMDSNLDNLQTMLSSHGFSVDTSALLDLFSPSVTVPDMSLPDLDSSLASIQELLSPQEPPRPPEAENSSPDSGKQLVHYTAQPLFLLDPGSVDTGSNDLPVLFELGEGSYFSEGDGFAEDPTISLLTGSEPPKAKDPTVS
ETV5, sequence (P41161 whole entry): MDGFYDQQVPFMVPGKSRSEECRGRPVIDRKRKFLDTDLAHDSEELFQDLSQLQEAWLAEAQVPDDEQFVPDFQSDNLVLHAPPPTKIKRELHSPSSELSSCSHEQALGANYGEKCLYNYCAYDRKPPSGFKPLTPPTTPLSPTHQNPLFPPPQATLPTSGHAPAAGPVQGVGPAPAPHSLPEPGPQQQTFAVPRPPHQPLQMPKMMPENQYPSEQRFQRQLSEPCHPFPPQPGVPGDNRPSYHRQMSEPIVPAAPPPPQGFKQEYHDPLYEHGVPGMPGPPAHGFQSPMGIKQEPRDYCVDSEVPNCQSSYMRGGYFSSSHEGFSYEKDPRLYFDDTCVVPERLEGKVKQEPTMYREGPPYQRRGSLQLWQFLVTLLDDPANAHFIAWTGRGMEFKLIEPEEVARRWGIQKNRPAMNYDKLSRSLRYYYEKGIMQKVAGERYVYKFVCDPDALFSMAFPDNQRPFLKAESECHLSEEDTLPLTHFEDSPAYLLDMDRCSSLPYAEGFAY
ETV1, sequence (P50549 whole entry): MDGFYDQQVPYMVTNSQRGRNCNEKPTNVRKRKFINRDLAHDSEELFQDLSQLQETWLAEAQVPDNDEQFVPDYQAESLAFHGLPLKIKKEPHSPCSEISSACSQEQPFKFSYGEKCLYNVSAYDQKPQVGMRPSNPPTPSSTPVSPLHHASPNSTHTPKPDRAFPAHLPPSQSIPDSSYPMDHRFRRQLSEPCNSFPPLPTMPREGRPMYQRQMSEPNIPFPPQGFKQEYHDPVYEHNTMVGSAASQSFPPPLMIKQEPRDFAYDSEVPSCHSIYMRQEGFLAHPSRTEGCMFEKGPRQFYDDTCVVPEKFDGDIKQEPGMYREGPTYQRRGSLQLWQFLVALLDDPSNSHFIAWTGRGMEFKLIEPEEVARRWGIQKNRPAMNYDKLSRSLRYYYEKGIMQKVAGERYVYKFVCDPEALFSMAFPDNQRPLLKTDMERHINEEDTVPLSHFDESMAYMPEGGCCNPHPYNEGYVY

## ATCTAC
[1]
  binding signal: 1.33 fold enrichment (6-mer frequency, TF over GST control)
[2]
  binding signal: 1.25 fold enrichment (6-mer frequency, TF over GST control)
[3]
  binding signal: 1.43 fold enrichment (6-mer frequency, TF over GST control)
[4]
  binding signal: 1.34 fold enrichment (6-mer frequency, TF over GST control)
[5]
  binding signal: 1.27 fold enrichment (6-mer frequency, TF over GST control)
[6]
  binding signal: 1.11 fold enrichment (6-mer frequency, TF over GST control)
[7]
  binding signal: 1.29 fold enrichment (6-mer frequency, TF over GST control)
[8]
  binding signal: 1.33 fold enrichment (6-mer frequency, TF over GST control)
[9]
  binding signal: 1.5 fold enrichment (6-mer frequency, TF over GST control)
[10]
  binding signal: 1.26 fold enrichment (6-mer frequency, TF over GST control)
